Experiment [1] is described as follows: ATG_TAL_CIS: Attagene CIS-FACTORIAL HepG2 Assay for human TAL Basal Promoter (AID 2282966; active = hit-call score of the fitted dose curve at least 0.9, where 1 is the maximum; inactive = score below 0.9;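 also: background control endpoint measuring basal TAL promoter reporter mRNA not a specific factor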). Particulars: HepG2 Attagene cis-factorial TAL promoter reporter; actives raise or lower the signal. The gist of the method:
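HepG2 cells were transiently transfected with promoter-driven multiplexed reporter units and dosed for 24 h. Reporter mRNA was measured by RT-PCR with capillary electrophoresis fluorescence; bidirectional fits used DMSO as baseline, serving as a background control.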

Experiment [2] can be described thus: ATG_TGFb_CIS: Attagene CIS-FACTORIAL HepG2 Assay for human Transforming Growth Factor (TGF) (AID 2282967; active = hit-call score of the fitted dose curve at least 0.9, where 1 is the maximum; inactive = score below 0.9). Conditions: HepG2 Attagene CIS TGFb reporter, mRNA transcription; actives raise or lower the signal. The method in brief: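 Cells were dosed for 24 hours, after which total RNA was reverse-transcribed and reporter sequences amplified, labeled and sized by capillary electrophoresis. Activity was fitted in both directions against DMSO.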

The nature of experiment [3]: ATG_VDRE_CIS: Attagene CIS-FACTORIAL HepG2 Assay for human Vitamin D Receptor Element (VDRE) (AID 2282968; active = hit-call score of the fitted dose curve at least 0.9, where 1 is the maximum; inactive = score below 0.9). Conditions: HepG2 VDRE cis-reporter transcription, actives raise or lower the signal. The gist of the method: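 Reporter mRNA induction, quantified by capillary electrophoresis of fluorescently labelled RT-PCR products, was read 24 h after dosing HepG2 cells carrying transiently transfected cis-regulated reporter units; gain or loss relative to DMSO.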

The target of experiment [4] is Estrogen receptor (Homo sapiens) (UniProt P03372). The experiment in a line: ATG_ERa_TRANS: Attagene TRANS-FACTORIAL HepG2 Assay for human Estrogen Receptor alpha (ERa) (AID 2282970). Particulars: HepG2 Attagene TRANS ERa GAL4 reporter, mRNA. The method in brief:
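HepG2 cells transiently transfected with multiplexed GAL4-UAS reporter units; ERa activity read via exogenous chimeric NR-Gal4 protein. After 24 hour compound exposure, reporter mRNA measured by RT-PCR with 6-FAM labelling and capillary electrophoresis; gain-of-signal fitted relative to DMSO.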

Experiment [5] addresses X-box-binding protein 1 (Homo sapiens) (UniProt P17861). The experiment in a line: ATG_Xbp1_CIS: Attagene CIS-FACTORIAL HepG2 Assay for human X-box Binding Protein 1 (XBP1) (AID 2282972; active = hit-call score of the fitted dose curve at least 0.9, where 1 is the maximum; inactive = score below 0.9). Particulars: HepG2 XBP1 cis-element reporter, Attagene multiplex; actives raise or lower the signal. The method in brief: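 After a 24-hour chemical exposure of HepG2 cells carrying cis-regulated reporters, reporter mRNA levels are assessed. Quantification uses RT-PCR, 6-FAM labelling and capillary electrophoresis. Gain- or loss-of-signal is fitted against DMSO.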

A short description of experiment [6]: ATG_M_19_TRANS: Attagene TRANS-FACTORIAL HepG2 Assay for M19 Transcription Factor (Internal Marker) (AID 2282974). Particulars: HepG2 Attagene TRANS-FACTORIAL M19 internal marker reporter. The method in brief:
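Background-control readout: after 24 h chemical exposure of transfected HepG2 carrying GAL4-driven reporter units, RNA was reverse-transcribed, amplified, fluorescently labeled and sized by capillary electrophoresis; gain-of-signal fit against DMSO.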

Experiment [7] is described as follows: ATG_GAL4_TRANS: Attagene TRANS-FACTORIAL HepG2 Assay for GAL4 (Internal Marker) (AID 2282976). Conditions: HepG2 Attagene TRANS GAL4 internal marker reporter. The gist of the method: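 HepG2 cells transiently transfected with multiplexed GAL4-UAS reporter constructs were dosed for 24 h. Reporter mRNA was measured by RT-PCR, 6-FAM primer extension, HpaI digestion and capillary electrophoresis, and gain of signal was fitted relative to DMSO.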

The target of experiment [8] is Glucocorticoid receptor (Homo sapiens) (UniProt P04150). Description: ATG_GR_TRANS: Attagene TRANS-FACTORIAL HepG2 Assay for human Glucocorticoid Receptor (GR) (AID 2282978).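 Also: activators score as hits since higher reporter transcript over DMSO is fitted.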 Conditions: HepG2 Attagene TRANS GR reporter, mRNA transcription. The gist of the method: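 Readout is reporter transcript from a chimeric GR-Gal4 acting on GAL4-UAS in transfected human HepG2 liver cells after 24 h exposure, quantified by RT-PCR and capillary electrophoresis. Activation fitted upward against DMSO.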
Glucocorticoid receptor (Homo sapiens), sequence (P04150 whole entry, looked up, the tested form may be a part): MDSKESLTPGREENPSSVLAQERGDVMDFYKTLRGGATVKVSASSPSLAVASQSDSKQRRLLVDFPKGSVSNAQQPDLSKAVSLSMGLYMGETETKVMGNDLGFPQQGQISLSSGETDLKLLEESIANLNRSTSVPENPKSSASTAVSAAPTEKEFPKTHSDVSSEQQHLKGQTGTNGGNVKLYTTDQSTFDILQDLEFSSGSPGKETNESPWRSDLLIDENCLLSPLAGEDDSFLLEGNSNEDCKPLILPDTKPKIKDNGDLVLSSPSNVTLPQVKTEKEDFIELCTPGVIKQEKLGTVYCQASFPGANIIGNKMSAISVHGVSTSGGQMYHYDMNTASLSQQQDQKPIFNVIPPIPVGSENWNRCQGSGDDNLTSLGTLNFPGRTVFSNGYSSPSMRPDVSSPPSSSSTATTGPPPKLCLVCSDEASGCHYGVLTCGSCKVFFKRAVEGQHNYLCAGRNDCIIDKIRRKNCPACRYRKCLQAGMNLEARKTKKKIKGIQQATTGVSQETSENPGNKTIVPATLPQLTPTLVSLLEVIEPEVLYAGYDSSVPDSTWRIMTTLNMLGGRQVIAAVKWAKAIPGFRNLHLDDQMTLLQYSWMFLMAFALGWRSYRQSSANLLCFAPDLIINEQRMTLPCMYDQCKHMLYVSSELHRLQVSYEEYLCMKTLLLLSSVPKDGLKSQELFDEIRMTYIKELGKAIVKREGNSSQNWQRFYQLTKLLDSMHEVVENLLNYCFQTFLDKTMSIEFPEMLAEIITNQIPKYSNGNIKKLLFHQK

Experiment [9] has as its target Bile acid receptor (Homo sapiens) (UniProt Q96RI1). The experiment in a line: ATG_FXR_TRANS: Attagene TRANS-FACTORIAL HepG2 Assay for Farnesoid X Receptor (FXR) (AID 2282979).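 Also: hits raise reporter mRNA above DMSO so AC50 marks FXR activation.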 Particulars: HepG2 Attagene TRANS FXR-GAL4 reporter transcription. The method in brief:
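HepG2 cells transiently transfected with reporter constructs in which a chimeric FXR-GAL4 protein drives a GAL4-UAS reporter; 24 h compound exposure. Reporter mRNA measured by RT-PCR, FAM labelling, HpaI digestion and capillary electrophoresis; gain-of-signal versus DMSO.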

Experiment [10] in a line: ATG_M_32_TRANS: Attagene TRANS-FACTORIAL HepG2 Assay for M32 Transcription Factor (Internal Marker) (AID 2282984). Particulars: HepG2 Attagene TRANS M32 internal marker reporter. The method in brief: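 Measures reporter mRNA induction in human HepG2 liver cells after 24 h chemical treatment. Transcripts from transiently transfected GAL4-UAS reporter units are amplified, fluorescently labelled and sized by capillary electrophoresis; gain of signal relative to DMSO.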

In experiment [11] the target is Transcriptional activator Myb (Homo sapiens) (UniProt P10242). The experiment in a line: ATG_Myb_CIS: Attagene CIS-FACTORIAL HepG2 Assay for human Myeloblastosis (Myb) Proto-Oncogene Transcription Factor (AID 2282986; active = hit-call score of the fitted dose curve at least 0.9, where 1 is the maximum; inactive = score below 0.9). Conditions: HepG2 Attagene CIS-FACTORIAL Myb reporter transcription; actives raise or lower the signal. The gist of the method:
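Reporter mRNA is quantified by RT-PCR and capillary electrophoresis 24 h after dosing HepG2 cells transfected with cis-regulated reporter units, which track endogenous transcription factor activity. Gain and loss of signal are fitted versus DMSO baseline.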

Experiment [12] addresses Nuclear respiratory factor 1 (Homo sapiens) (UniProt Q16656). Description: ATG_NRF1_CIS: Attagene CIS-FACTORIAL HepG2 Assay for human Nuclear Respiratory Factor 1 (NRF1) Orphan Gene (AID 2282987; active = hit-call score of the fitted dose curve at least 0.9, where 1 is the maximum; inactive = score below 0.9). Conditions: HepG2 NRF1 cis-element reporter, Attagene multiplex; actives raise or lower the signal. The gist of the method:
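Endogenous NRF1-driven reporter transcription in transfected HepG2 cells after 24 h treatment. Readout: RT-PCR products, 6-FAM labelled and resolved by capillary electrophoresis; changes fitted both directions relative to DMSO.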

For experiment [13], the target named is Nuclear receptor subfamily 1 group I member 3 (Homo sapiens) (UniProt Q14994). The experiment in a line: ATG_CAR_TRANS: Attagene TRANS-FACTORIAL HepG2 Assay for human Constitutive Androstane Receptor (CAR) (AID 2282969).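 Also: activators raise reporter mRNA above DMSO so AC50 marks induction.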 Particulars: HepG2 Attagene TRANS-FACTORIAL CAR reporter. The method in brief: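 Readout is reporter mRNA induction, quantified by fluorescent primer extension and capillary electrophoresis after RT-PCR. Cells were HepG2 transiently carrying chimeric NR-Gal4 constructs with GAL4-UAS reporters, treated for 24 h; activity scored upward from DMSO.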
Nuclear receptor subfamily 1 group I member 3 (Homo sapiens), sequence (Q14994 whole entry, looked up, the tested form may be a part): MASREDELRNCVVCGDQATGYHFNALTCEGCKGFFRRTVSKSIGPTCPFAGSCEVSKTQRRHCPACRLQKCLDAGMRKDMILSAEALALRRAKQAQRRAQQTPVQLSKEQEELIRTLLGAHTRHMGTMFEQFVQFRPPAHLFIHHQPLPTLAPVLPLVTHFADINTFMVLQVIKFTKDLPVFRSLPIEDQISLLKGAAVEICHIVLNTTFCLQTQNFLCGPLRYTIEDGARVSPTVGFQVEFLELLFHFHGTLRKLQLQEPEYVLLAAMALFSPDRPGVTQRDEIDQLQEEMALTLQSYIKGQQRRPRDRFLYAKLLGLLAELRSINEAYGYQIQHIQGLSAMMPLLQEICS

Experiment [14] addresses Oxysterols receptor LXR-alpha (Homo sapiens) (UniProt Q13133). Description: ATG_LXRa_TRANS: Attagene TRANS-FACTORIAL HepG2 Assay for human Liver X Receptor alpha (LXRa) (AID 2282980). Conditions: HepG2 Attagene TRANS reporter, LXRa transactivation. The gist of the method: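 HepG2 cells were transiently transfected with multiplexed reporter units driven by chimeric LXRa–GAL4 fusion proteins, then dosed for 24 h. Reporter mRNA was quantified by RT-PCR, fluorescent labelling and capillary electrophoresis; gain of signal fitted against DMSO baseline.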

The target in experiment [15] is Hepatocyte nuclear factor 4-alpha (Homo sapiens) (UniProt P41235). The experiment in a line: ATG_HNF4a_TRANS: Attagene TRANS-FACTORIAL HepG2 Assay for human Hepatocyte Nuclear Factor 4 alpha (HNF4a) (AID 2282982). Particulars: HepG2 HNF4a transactivation reporter, mRNA readout. The method in brief: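 Readout is fluorescent reporter-transcript fragments resolved by capillary electrophoresis after RT-PCR from HepG2 cells dosed for 24 h. Cells carried transfected GAL4-UAS reporter constructs measuring exogenous NR-GAL4 chimera activity; DMSO served as baseline.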
Hepatocyte nuclear factor 4-alpha (Homo sapiens), sequence (P41235 whole entry, looked up, the tested form may be a part): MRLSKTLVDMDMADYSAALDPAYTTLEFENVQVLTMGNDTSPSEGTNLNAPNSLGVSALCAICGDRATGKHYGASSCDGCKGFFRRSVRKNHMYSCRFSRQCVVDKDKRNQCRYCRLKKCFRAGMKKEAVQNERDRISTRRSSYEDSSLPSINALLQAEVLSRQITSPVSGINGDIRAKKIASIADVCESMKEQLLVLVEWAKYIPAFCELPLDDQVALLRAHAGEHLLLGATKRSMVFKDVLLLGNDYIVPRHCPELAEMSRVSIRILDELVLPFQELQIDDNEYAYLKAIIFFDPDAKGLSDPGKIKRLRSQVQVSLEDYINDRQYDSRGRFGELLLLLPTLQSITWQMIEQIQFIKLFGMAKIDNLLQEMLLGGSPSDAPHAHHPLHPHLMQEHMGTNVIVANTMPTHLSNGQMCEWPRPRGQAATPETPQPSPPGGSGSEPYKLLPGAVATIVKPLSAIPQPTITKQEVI

Experiment [16] is described as follows: ATG_M_06_TRANS: Attagene TRANS-FACTORIAL HepG2 Assay for M06 Transcription Factor (Internal Marker) (AID 2282983).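 Also: reporter transcript level by RT-PCR then capillary electrophoresis fluorescence.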 Conditions: HepG2 Attagene TRANS M06 internal marker reporter. The method in brief:
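HepG2 cells transiently transfected with multiplexed GAL4-UAS reporter transcription units; after 24 h compound exposure, reporter mRNA measured by RT-PCR, FAM-labelled primer extension, HpaI digestion and capillary electrophoresis. Gain-of-signal fitted versus DMSO baseline; background control readout.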

Experiment [17] concerns the target Steroid hormone receptor ERR1 (Homo sapiens) (UniProt P11474). The experiment in a line: ATG_ERRa_TRANS: Attagene TRANS-FACTORIAL HepG2 Assay for human Estrogen-Related Receptor alpha (ERRa) (AID 2282971). Conditions: HepG2 Attagene TRANS reporter, ERRa transactivation. The method in brief: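 HepG2 cells transiently transfected with multiplexed GAL4-UAS reporter units reading chimeric ERRa-Gal4 activity; 24 h compound exposure. Reporter mRNA measured by RT-PCR, 6-FAM labelling, HpaI digest and capillary electrophoresis; gain of signal fitted versus DMSO baseline.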

Experiment [18] concerns the target Estrogen-related receptor gamma (Homo sapiens) (UniProt P62508). Description: ATG_ERRg_TRANS: Attagene TRANS-FACTORIAL HepG2 Assay for human Estrogen-Related Receptor gamma (ERRg) (AID 2282977).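 Also: hits increase reporter signal over DMSO so potencies reflect activators.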 Conditions: HepG2 Attagene TRANS reporter, ERRg transactivation. The gist of the method: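 Transfect HepG2 with multiple GAL4-UAS reporter transcription units; dose chemicals 24 h; isolate RNA, reverse-transcribe with oligo(dT), PCR-amplify, label with 6-FAM, digest with HpaI; size fragments by capillary electrophoresis. DMSO serves as negative control.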

Experiment [19] addresses Oxysterols receptor LXR-beta (Homo sapiens) (UniProt P55055). The experiment in a line: ATG_LXRb_TRANS: Attagene TRANS-FACTORIAL HepG2 Assay for human Liver X Receptor beta (LXRb) (AID 2282981). Conditions: HepG2 Attagene TRANS GAL4-LXRb reporter, mRNA. The gist of the method: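 Transient transfection HepG2 (multiplexed RTUs, GAL4-UAS); NR-Gal4 chimera; 24 h exposure; RNA → RT-PCR → 6-FAM primer extension → HpaI → CE; increase vs DMSO.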

Experiment [20] has as its target Nuclear receptor subfamily 4 group A member 2 (Homo sapiens) (UniProt P43354). The experiment in a line: ATG_NURR1_TRANS: Attagene TRANS-FACTORIAL HepG2 Assay for human Nuclear Receptor Related Protein 1 (NURR1) (AID 2282985). Particulars: HepG2 Attagene TRANS reporter, mRNA readout. The method in brief: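 Transient transfection of HepG2, human liver cells, with multiple GAL4-UAS reporter transcription units. Cells dosed 24 h, RNA isolated, reverse-transcribed, PCR-amplified, FAM-labelled, HpaI-digested, sized by capillary electrophoresis. DMSO served as negative control.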

Structures are written as SMILES. Results filed as inconclusive are left out. Some compounds were tested as several samples or in several runs, with calls that do not always agree. Active and inactive are the calls of the source. The calls were made as follows, unless noted: active = hit-call score of the fitted dose curve at least 0.9, where 1 is the maximum; inconclusive = response in the unintended direction; inactive = score below 0.9.

Estrogen receptor (Homo sapiens), sequence (P03372 whole entry, looked up, the tested form may be a part): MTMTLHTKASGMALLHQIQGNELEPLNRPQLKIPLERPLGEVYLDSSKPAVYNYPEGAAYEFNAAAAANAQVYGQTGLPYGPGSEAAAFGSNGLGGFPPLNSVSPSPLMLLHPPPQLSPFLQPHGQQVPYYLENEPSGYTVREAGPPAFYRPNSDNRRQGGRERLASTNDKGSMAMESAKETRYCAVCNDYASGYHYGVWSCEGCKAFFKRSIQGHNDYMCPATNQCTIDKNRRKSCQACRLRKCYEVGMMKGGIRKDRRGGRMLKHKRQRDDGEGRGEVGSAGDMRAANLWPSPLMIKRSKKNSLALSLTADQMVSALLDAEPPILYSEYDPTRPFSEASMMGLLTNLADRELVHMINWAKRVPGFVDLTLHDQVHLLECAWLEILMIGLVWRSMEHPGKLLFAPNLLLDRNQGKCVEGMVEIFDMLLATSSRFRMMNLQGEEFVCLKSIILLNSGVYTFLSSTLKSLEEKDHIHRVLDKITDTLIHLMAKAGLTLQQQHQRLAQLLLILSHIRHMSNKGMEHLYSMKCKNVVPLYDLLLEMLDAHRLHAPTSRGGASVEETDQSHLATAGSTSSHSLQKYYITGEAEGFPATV
Bile acid receptor (Homo sapiens), sequence (Q96RI1 whole entry, looked up, the tested form may be a part): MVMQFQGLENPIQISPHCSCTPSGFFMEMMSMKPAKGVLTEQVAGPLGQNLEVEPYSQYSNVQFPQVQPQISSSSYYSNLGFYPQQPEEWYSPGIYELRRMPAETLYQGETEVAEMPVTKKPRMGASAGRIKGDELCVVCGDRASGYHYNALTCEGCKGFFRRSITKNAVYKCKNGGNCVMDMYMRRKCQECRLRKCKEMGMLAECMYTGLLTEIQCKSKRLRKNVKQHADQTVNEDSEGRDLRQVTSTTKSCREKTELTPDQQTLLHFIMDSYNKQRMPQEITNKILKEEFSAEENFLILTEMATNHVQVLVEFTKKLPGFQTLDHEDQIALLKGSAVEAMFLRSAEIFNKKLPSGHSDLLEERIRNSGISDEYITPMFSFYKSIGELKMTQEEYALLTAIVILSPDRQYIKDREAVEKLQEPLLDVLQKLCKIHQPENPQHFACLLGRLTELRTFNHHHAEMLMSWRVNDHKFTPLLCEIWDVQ
Transcriptional activator Myb (Homo sapiens), sequence (P10242 whole entry, looked up): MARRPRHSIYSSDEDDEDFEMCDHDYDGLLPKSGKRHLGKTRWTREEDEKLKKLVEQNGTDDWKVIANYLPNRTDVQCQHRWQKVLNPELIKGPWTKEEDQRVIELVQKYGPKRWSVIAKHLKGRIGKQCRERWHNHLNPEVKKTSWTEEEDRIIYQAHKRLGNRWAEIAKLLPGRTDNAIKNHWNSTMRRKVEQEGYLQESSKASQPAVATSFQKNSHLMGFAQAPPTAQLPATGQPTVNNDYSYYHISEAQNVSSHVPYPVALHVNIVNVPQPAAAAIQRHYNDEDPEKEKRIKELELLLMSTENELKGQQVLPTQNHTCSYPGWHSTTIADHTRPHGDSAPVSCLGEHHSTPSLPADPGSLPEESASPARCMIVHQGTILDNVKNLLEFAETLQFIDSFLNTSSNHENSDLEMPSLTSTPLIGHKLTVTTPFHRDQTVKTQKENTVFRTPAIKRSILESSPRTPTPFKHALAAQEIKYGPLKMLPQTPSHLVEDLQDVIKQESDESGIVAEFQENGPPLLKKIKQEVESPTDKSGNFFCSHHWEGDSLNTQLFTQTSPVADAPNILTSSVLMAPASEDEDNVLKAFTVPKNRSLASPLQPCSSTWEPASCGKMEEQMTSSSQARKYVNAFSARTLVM
Oxysterols receptor LXR-alpha (Homo sapiens), sequence (Q13133 whole entry, looked up, the tested form may be a part): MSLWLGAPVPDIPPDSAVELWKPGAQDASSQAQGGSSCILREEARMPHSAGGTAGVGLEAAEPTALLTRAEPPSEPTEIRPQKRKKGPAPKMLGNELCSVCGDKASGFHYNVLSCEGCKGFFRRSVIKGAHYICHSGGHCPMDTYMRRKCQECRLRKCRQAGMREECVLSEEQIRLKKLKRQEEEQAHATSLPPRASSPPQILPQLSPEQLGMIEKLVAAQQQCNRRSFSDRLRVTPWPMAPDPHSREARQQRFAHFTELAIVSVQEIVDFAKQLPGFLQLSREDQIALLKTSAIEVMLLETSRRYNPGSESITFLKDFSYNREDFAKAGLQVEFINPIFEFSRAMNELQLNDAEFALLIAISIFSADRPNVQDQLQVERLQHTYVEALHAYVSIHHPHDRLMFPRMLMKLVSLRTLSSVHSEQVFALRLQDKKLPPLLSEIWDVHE
Oxysterols receptor LXR-beta (Homo sapiens), sequence (P55055 whole entry, looked up, the tested form may be a part): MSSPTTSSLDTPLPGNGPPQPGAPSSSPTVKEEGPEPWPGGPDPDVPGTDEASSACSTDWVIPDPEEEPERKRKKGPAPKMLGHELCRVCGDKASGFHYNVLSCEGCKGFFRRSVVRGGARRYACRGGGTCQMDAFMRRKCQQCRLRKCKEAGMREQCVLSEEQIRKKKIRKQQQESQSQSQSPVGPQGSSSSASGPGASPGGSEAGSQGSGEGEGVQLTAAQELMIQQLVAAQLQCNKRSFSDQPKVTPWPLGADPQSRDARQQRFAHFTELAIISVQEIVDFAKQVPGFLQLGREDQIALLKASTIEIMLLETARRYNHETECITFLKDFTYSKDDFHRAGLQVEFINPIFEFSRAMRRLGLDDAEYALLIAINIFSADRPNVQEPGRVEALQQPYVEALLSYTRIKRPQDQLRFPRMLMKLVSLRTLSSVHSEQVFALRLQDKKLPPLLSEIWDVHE
X-box-binding protein 1 (Homo sapiens), sequence (P17861 whole entry, looked up): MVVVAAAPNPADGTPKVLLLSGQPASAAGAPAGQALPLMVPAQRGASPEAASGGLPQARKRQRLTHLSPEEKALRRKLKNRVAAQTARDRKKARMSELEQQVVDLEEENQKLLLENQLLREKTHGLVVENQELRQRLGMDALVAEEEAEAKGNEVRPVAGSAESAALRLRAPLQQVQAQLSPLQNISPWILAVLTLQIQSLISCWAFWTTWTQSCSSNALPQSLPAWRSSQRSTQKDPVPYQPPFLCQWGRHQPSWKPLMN
Nuclear respiratory factor 1 (Homo sapiens), sequence (Q16656 whole entry, looked up): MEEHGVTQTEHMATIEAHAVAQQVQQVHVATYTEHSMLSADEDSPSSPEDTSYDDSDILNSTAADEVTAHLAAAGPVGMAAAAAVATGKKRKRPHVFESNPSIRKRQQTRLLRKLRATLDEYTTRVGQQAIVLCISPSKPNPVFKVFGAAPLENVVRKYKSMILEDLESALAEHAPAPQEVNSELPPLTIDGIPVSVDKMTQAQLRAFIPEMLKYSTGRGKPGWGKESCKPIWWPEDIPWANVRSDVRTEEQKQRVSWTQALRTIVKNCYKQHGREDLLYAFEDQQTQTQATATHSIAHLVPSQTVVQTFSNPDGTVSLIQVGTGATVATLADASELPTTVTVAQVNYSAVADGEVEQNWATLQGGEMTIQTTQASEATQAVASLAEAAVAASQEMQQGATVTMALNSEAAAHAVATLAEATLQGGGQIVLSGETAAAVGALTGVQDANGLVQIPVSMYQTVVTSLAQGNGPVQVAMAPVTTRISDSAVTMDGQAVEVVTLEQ

`COc1cccc([C@H](O)C2CCN(CCc3ccc(F)cc3)CC2)c1OC`: the result in experiment [1], in experiment [2], in [3], in [4], in experiment [5] and in experiment [6] was inactive. The molecule was called inactive in experiment [7], in experiment [8], in experiment [9], in experiment [10], in experiment [11] and in experiment [12].
A word on the AC50: it is the midpoint of the concentration-response curve, whichever way the signal moves. Turning to `CC[C@@H]1C[C@H](N(Cc2cc(C(F)(F)F)cc(C(F)(F)F)c2)C(C)=O)c2cc(C(F)(F)F)ccc2N1C(=O)OC(C)C`, the molecule was classed as inactive in experiment [1], in experiment [2], in [13], in [5], in experiment [7] and in experiment [14]. For the same molecule, the call in [15], in experiment [16], in experiment [10], in experiment [11] and in [12] was inactive. For the same molecule, the AC50 was 0.119 µM (active) in [3], 100 µM (active) in experiment [4] and 100 µM (active) in [8].
As to `C[C@]12CC[C@@H]3c4ccc(O)cc4CC[C@H]3[C@@H]1CC[C@H]2O`, the molecule was called inactive in [1], in experiment [2], in experiment [3], in experiment [17], in [5] and in experiment [6]. Also, the result in [7], in experiment [18], in experiment [8], in experiment [14], in [19] and in experiment [15] was inactive. Besides, the molecule was classed as inactive in experiment [16], in experiment [10], in experiment [20], in [11] and in experiment [12]. Also, in experiment [3], the AC50 was 19.8 µM (active).
On to `Cc1cccc2ccccc12`, for which the result in [1], in [2], in experiment [3], in [13], in [4] and in experiment [17] was inactive. Also, the call in experiment [5], in [6], in experiment [7], in experiment [9], in experiment [15] and in experiment [16] was inactive. In addition, the result in experiment [10], in experiment [20], in experiment [11] and in experiment [12] was inactive.
